According to PubChem BioAssay AID1159580 (chemical genetic matrix, 2015):
In all, about 5,500 compounds went through this assay and about 2,000 (36%) were called active. About 18% were inconclusive and are not listed. Rule as the data show it: active = normalized growth mostly below about 0.91 (no sharp cut-off); inconclusive = no clear call, values can overlap the other calls; inactive = mostly above about 0.92. This is one part of the list.

Assay: chemical genetic growth profiling, strain panel (AID 1159580);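 also: tested at 20 µM; growth read once vehicle control cultures reached saturation at 30 °C; 1 = growth at the plate median or of vehicle wells; lower values mean less growth of the strain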
Details: S. cerevisiae deletion strains, growth OD

Measured: normalized growth

C1CCN2CC3CC(CN4CCCCC34)C2C1 (centres undefined)
active: locus YDR318W, strain mcm21, active compounds read low 0.654 | locus YGL086W, strain mad1, active compounds read low 0.901 | locus YGR135W, strain pre9, active compounds read low 0.838 | locus YGR252W, strain gcn5, active compounds read low 0.732
inactive: locus YAL013W, strain DEP1, active compounds read low 1.01 | locus YAL021C, strain ccr4, active compounds read low 1 | locus YAL026C, strain drs2, active compounds read low 1.03 | locus YAL030W, strain snc1, active compounds read low 1.01 | locus YBL061C, strain skt5, active compounds read low 1.02 | locus YBR009C, strain hhf1, active compounds read low 1.02 | locus YBR021W, strain FUR4, active compounds read low 1 | locus YBR023C, strain chs3, active compounds read low 1.02 | locus YBR171W, strain sec66, active compounds read low 1.03 | locus YBR229C, strain ROT2, active compounds read low 1.01 | locus YBR231C, strain swc5, active compounds read low 1.01 | locus YBR279W, strain paf1, active compounds read low 1.02 | locus YCL011C, strain gbp2, active compounds read low 1.02 | locus YCL016C, strain dcc1, active compounds read low 1.02 | locus YCL029C, strain bik1, active compounds read low 1.01 | locus YCL061C, strain MRC1, active compounds read low 1.02 | locus YCL069W, strain vba3, active compounds read low 1.03 | locus YCR088W, strain abp1, active compounds read low 1.03 | locus YDL005C, strain med2, active compounds read low 1.03 | locus YDL035C, strain GPR1, active compounds read low 1.01 | locus YDL040C, strain nat1, active compounds read low 1.01 | locus YDL074C, strain BRE1, active compounds read low 1.01 | locus YDL101C, strain DUN1, active compounds read low 0.997 | locus YDL134C, strain PPH21, active compounds read low 1 | locus YDL185W, strain tfp1, active compounds read low 1.01 | locus YDL192W, strain arf1, active compounds read low 1.01 | locus YDR001C, strain nth1, active compounds read low 1.02 | locus YDR069C, strain doa4, active compounds read low 1.03 | locus YDR101C, strain arx1, active compounds read low 1.01 | locus YDR137W, strain rgp1, active compounds read low 1.02 | locus YDR150W, strain NUM1, active compounds read low 1.01 | locus YDR159W, strain sac3, active compounds read low 1.03 | locus YDR162C, strain NBP2, active compounds read low 0.993 | locus YDR195W, strain ref2 0.99 | locus YDR297W, strain sur2, active compounds read low 1.01 | locus YDR334W, strain swr1, active compounds read low 1.03 | locus YDR335W, strain msn5, active compounds read low 1.04 | locus YDR388W, active compounds read low 1 | locus YDR392W, strain spt3, active compounds read low 0.929 | locus YDR502C, strain sam2, active compounds read low 0.974 | locus YEL003W, strain gim4, active compounds read low 1.03 | locus YEL037C, strain rad23, active compounds read low 1.02 | locus YEL061C, strain CIN8 (second series), active compounds read low 1.03 | locus YEL061C, strain CIN8, active compounds read low 1.01 | locus YER015W, strain faa2, active compounds read low 1.01 | locus YER016W, strain bim1, active compounds read low 1.03 | locus YER110C, active compounds read low 1.02 | locus YER111C, strain swi4, active compounds read low 1.02 | locus YER155C, strain BEM2 (second series), active compounds read low 1.05 | locus YER155C, strain BEM2, active compounds read low 1.01 | locus YER167W, strain BCK2, active compounds read low 1.01 | locus YFR010W, strain ubp6, active compounds read low 1.02 | locus YGL078C, strain dbp3, active compounds read low 0.983 | locus YGL167C, strain pmr1, active compounds read low 1.02 | locus YGL173C, strain kem1, active compounds read low 1.03 | locus YGL227W, strain vid30, active compounds read low 1.02 | locus YGL240W, strain doc1, active compounds read low 1.03 | locus YGL248W, strain PDE1, active compounds read low 0.998 | locus YGL253W, strain hxk2, active compounds read low 1.02 | locus YGR078C, strain PAC10, active compounds read low 1 | locus YGR229C, strain SMI1, active compounds read low 1.01 | locus YHR013C, strain ard1, active compounds read low 1.01 | locus YHR027C, strain rpn1, active compounds read low 1.01 | locus YHR030C, strain SLT2, active compounds read low 1.01 | locus YHR079C, strain IRE1 (second series), active compounds read low 0.999 | locus YHR094C, strain hxt1, active compounds read low 1.01 | locus YHR129C, strain ARP1, active compounds read low 1 | locus YHR142W, strain chs7, active compounds read low 1 | locus YHR200W, strain rpn10, active compounds read low 1 | locus YIL066C, strain RNR3, active compounds read low 1.02 | locus YIL073C, strain SPO22, active compounds read low 1.07 | locus YIL125W, strain kgd1, active compounds read low 1 | locus YIR030C, strain dcg1, active compounds read low 1.01 | locus YJL092W, strain hpr5, active compounds read low 1.03 | locus YJL095W, strain BCK1 (second series), active compounds read low 1.02 | locus YJL095W, strain BCK1, active compounds read low 0.995 | locus YJL115W, strain asf1, active compounds read low 1.03 | locus YJL129C, strain trk1, active compounds read low 1.02 | locus YJL134W, strain LCB3, active compounds read low 1.01 | locus YJL154C, strain vps35, active compounds read low 1.02 | locus YJL164C, strain tpk1, active compounds read low 1.01 | locus YJL166W, strain qcr8, active compounds read low 1.02 | locus YJL168C, strain set2, active compounds read low 1.01 | locus YJL187C, strain SWE1 (second series), active compounds read low 1.01 | locus YJL187C, strain SWE1, active compounds read low 1.02
